In PubChem BioAssay AID504452 (The Scripps Research Institute Molecular Screening Center, 2011):
The source made the active and inactive calls. Cut-off read from the data, not from the text of the source: active = activation above about 85%; inactive = the rest.

Molecular target: Peroxisome proliferator-activated receptor gamma (Homo sapiens) (UniProt P37231)
Assay: PPARg partial agonist activation, primary screen, cell-based, luciferase reporter, luminescence (AID 504452);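 note: Cos-1 cells carrying PPARgamma and a response element luciferase reporter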
Conditions: at 5 µM, stronger effect = higher value; activation (% of full agonist control): measured here: relative to full agonist control

Peroxisome proliferator-activated receptor gamma (Homo sapiens), sequence (P37231 whole entry, looked up): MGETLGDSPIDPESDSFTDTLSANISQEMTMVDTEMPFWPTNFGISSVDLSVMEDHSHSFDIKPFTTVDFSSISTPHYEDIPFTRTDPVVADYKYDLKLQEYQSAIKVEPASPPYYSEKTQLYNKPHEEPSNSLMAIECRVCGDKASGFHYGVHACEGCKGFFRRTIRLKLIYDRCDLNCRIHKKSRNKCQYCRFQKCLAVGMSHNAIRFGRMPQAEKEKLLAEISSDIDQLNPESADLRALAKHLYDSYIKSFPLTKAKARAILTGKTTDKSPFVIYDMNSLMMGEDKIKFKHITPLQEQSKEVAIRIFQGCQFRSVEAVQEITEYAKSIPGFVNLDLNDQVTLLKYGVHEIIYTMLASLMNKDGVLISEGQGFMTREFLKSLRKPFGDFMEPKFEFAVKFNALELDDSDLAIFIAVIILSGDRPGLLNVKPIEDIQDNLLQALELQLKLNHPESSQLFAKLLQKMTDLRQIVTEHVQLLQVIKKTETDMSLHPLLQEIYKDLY

Compound | activation (% of full agonist control) [%] | activation (% of partial agonist control)
CSCc1c(C(=O)Nc2ccc(N3CCOCC3)cc2)oc2ccccc12 | 33.5 | 74.2% (inactive)
O=C(c1ccccc1)c1ccc(NCCCn2ccnc2)c([N+](=O)[O-])c1 | 26.9 | 59.6% (inactive)
Cc1nn(Cc2cccc(C(=O)Nc3ccn(Cc4ccccc4F)n3)c2)c(C)c1[N+](=O)[O-] | 32.8 | 72.6% (inactive)
Cc1c(-n2cc(C(=O)c3cc(F)ccc3O)cc(C#N)c2=O)c(=O)n(-c2ccccc2)n1C | 43.7 | 96.7% (active)
O=C(c1cc(-c2ccco2)nc2ccccc12)N1CCCC(C(F)(F)F)C1 (stereo unspecified) | 27.6 | 61% (inactive)
Cc1cccn2c(=O)c(/C=C(\C#N)C(=O)NC3CCS(=O)(=O)C3)c(Oc3ccc(F)cc3)nc12 (stereo unspecified) | 34.6 | 76.7% (inactive)
Cc1ccc(C(=O)N2NC(c3ccccc3F)C3C(=O)N(c4cccc(C)c4)C(=O)C32)cc1 (stereo unspecified) | 33.4 | 73.8% (inactive)
Cc1nc2c(sc(=S)n2Cc2ccco2)c(=O)n1CC(=O)Nc1cc(F)ccc1F | 32.4 | 71.8% (inactive)
N=c1c(C(=O)NCCc2ccccc2)cc2c(=O)n3ccccc3nc2n1CC1CCCO1 (stereo unspecified) | 34.6 | 76.7% (inactive)
O=C(NCCCn1ccnc1)C(=O)NCC(c1ccco1)N1CCN(c2ccccc2)CC1 (stereo unspecified) | 28.4 | 62.9% (inactive)
O=C(Cn1c(=O)c(=O)n(Cc2ccccc2)c2ccc(Cl)cc21)Nc1cccc(F)c1 | 25.4 | 56.2% (inactive)
Cn1cc(CNCc2cn[nH]c2-c2ccc(F)cc2)c(-c2ccc3c(c2)OCCO3)n1 | 29.7 | 65.8% (inactive)
Cc1cccn2c(CN3CCNC(=O)CC3)c(C(=O)N(C)CCc3ccccc3)nc12 | 36.3 | 80.3% (inactive)
COc1ccc2c(c1)c(CCN1C(=O)c3ccccc3C1=O)cn2C(=O)c1ccco1 | 27.3 | 60.4% (inactive)
COc1ccc(NC(=O)C(=O)c2cn(CC(=O)N3CCCC3)c3ccccc23)c(OC)c1 | 32.9 | 72.7% (inactive)
Cc1cc(N2C(=O)C(O)=C(C(=O)c3ccco3)C2c2cccc(Cl)c2)no1 (stereo unspecified) | 25.2 | 55.9% (inactive)
COC(=O)c1sc(N2C(=O)C(O)=C(C(=O)c3ccc(C)o3)C2c2ccc(F)cc2)nc1C (stereo unspecified) | 29.9 | 66.2% (inactive)

Compound | activation (% of full agonist control) [%] | activation (% of partial agonist control)
CN1CCN(S(=O)(=O)c2ccc(Sc3nc4ccccc4[nH]3)c3nsnc23)CC1 | 43.8 | 96.9% (active)
COc1cc(C2/C(=C(/O)c3ccc(F)cc3)C(=O)C(=O)N2CCCC(=O)O)ccc1O (stereo unspecified) | 37 | 82% (inactive)
Cc1ccc2[nH]c(=O)c(CN(Cc3cccs3)Cc3nnnn3CC3CCCO3)cc2c1 (stereo unspecified) | 44.1 | 97.6% (active)
O=S(=O)(NCC(c1ccc2c(c1)OCO2)N1CCOCC1)c1ccc(F)cc1 (stereo unspecified) | 35.4 | 78.4% (inactive)
CCOc1cccc(/C(O)=C2/C(=O)C(=O)N(Cc3ccco3)C2c2ccncc2)c1 (stereo unspecified) | 41.1 | 91% (active)
Cc1cc(C(=O)CN2C(=O)C(=O)N(Cc3ccccc3)C2=O)c(C)n1-c1ccc2c(c1)OCCO2 | 40.4 | 89.5% (active)
COc1ccc(C)c2sc(N(CCCN(C)C)C(=O)CS(=O)(=O)c3ccc(F)cc3)nc12 | 31.2 | 69.1% (inactive)
COc1ccc(-n2c3c(cc(C(=O)NNc4ccccc4C)c2=O)C(=O)CC(C)(C)C3)cc1 | 32.7 | 72.5% (inactive)
COc1ccccc1N1C(=O)C2C(C(=O)c3ccccc3)=NN(c3ccc(C)cc3)C2C1=O (stereo unspecified) | 47.8 | 106% (active)
CCn1cc(C(=O)N2CCN(c3ccc(OC)cc3)CC2)c2cc(OC)c(OC)cc2c1=O | 27.6 | 61% (inactive)
Cc1[nH][nH]c(=O)c1C(c1c(C)[nH][nH]c1=O)c1cn(Cc2ccc(Cl)c(Cl)c2)c2ccccc12 | 35.5 | 78.5% (inactive)
O=C(NC(Cc1ccccc1)C(=O)N1CCN(c2ccccc2O)CC1)c1ccccc1 (stereo unspecified) | 40.7 | 90.2% (active)
O=C(CNC(=O)c1nc[nH]c1C(=O)N1CCc2ccccc2C1)OCc1ccccc1 | 40.3 | 89.3% (active)
O=c1c([N+](=O)[O-])c(NCCN2CCCCCC2)c2ccccc2n1-c1ccccc1 | 15.8 | 34.9% (inactive)
O=C(C1CC(=O)N(c2ccc3c(c2)OCCO3)C1)N1CCN(c2ccccc2O)CC1 (stereo unspecified) | 31.6 | 69.9% (inactive)
Cc1ccc(S(=O)(=O)Nc2ccccc2F)cc1C(=O)N1CCN(c2ccccc2O)CC1 | 33 | 73% (inactive)
